# According to PubChem BioAssay (NCATS):
# Results filed as inconclusive are left out. Where a call stands in place of a potency, no number is given. Calls of active or inactive are those of the source. The call rests on the fitted dose curve. Bridge positions count the residues as written; N and C are the ends. Square brackets hold non-standard residues; d marks the D form. Peptide text beside a SMILES is read from it. * marks the point of attachment. X1 = CCC(C)C(N)C1=NC(C(=O)*)CS1; dOrn = NCCC[C@@H](N)C(=O)O
# Tests used:
# [1] = Primary qHTS for inhibitors of SARS-S pseudo-typed particle cell entry (AID 1479145); settings: outcome: dose series up to 57.1 µM unless noted; further: nearly all actives have a fitted effect of over 45% in size
# [2] = Primary qHTS for Huh7 cytotoxicity: counterscreen for inhibitors of MERS-S pseudotyped particle cell entry (AID 1479147); settings: outcome: dose series up to 57.1 µM unless noted
# [3] = Primary qHTS for inhibitors of MERS-S pseudo-typed particle cell entry (AID 1479149); settings: outcome: dose series up to 57.1 µM unless noted; further: nearly all actives have a fitted effect of over 60% in size
# [4] = Primary qHTS for Vero E6 cytotoxicity: counterscreen for inhibitors of SARS-S pseudo-typed particle cell entry (AID 1479150); settings: outcome: dose series up to 57.1 µM unless noted
# [5] = Cytotoxicity counterscreen for inhibitors of SARS-CoV-2 cell entry (AID 1645845); settings: outcome: dose series up to 57.1 µM unless noted; further: nearly all actives have a fitted effect of over 50% in size
# Method in brief: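 After a 15 min room-temperature ATPLite 1step step, luminescence reflected ATP remaining in HEK293-ACE2 cells exposed to compound for 1 h plus 48 h at 37 C, with percent activity set by cell and no-cell controls.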
# [6] = Primary qHTS to identify inhibitors of SARS-CoV-2 cell entry (AID 1645846); settings: SARS-CoV-2 pseudovirus cell entry assay, luminescence; activity change, negative = inhibition: at 57.1 µM (top of the series) unless noted; further: nearly all actives have a fitted effect of over 45% in size
# Method in brief: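 Luminescence readout (Bright-Glo luciferase) 48 h after pseudoparticle addition. HEK293-ACE2 cells, 1500/well; compound pre-incubation 1 h; Normalized to spike PP and bald PP.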
compound,measurement,setting,value
C=C1CC[C@H](O)C/C1=C\C=C1/CCC[C@]2(C)[C@@H]([C@H](C)CC[C@H](O)C(C)(C)O)CC[C@@H]12,Potency,[1],inactive
same,Potency,[2],inactive
same,Potency,[3],inactive
same,Potency,[4],inactive
same,Potency,[5],inactive
same,"activity change, negative = inhibition",[6],-14.2%
O=C(O)CCCN1CCC(O[C@@H](c2ccc(Cl)cc2)c2ccccn2)CC1,Potency,[1],inactive
same,Potency,[2],inactive
same,Potency,[3],inactive
same,Potency,[4],inactive
same,Potency,[5],inactive
CC[C@H]1OC(=O)C[C@@H](O)[C@H](C)[C@@H](O[C@@H]2O[C@H](C)[C@@H](O[C@H]3C[C@@](C)(O)[C@@H](O)[C@H](C)O3)[C@H](N(C)C)[C@H]2O)[C@@H](CC=O)C[C@@H](C)C(=O)/C=C/C(C)=C/[C@@H]1CO[C@@H]1O[C@H](C)[C@@H](O)[C@@H](OC)[C@H]1OC,Potency,[1],inactive
same,Potency,[2],inactive
same,Potency,[3],inactive
same,Potency,[4],inactive
same,Potency,[5],inactive
same,Potency,[6],inactive
CCC(C)C(N)C1=NC(C(=O)N[C@@H](CC(C)C)C(=O)N[C@H](CCC(=O)O)C(=O)N[C@H](C(=O)N[C@H]2CCCCNC(=O)[C@H](CC(N)=O)NC(=O)[C@@H](CC(=O)O)NC(=O)[C@H](Cc3cnc[nH]3)NC(=O)[C@@H](Cc3ccccc3)NC(=O)[C@H]([C@@H](C)CC)NC(=O)[C@@H](CCCN)NC2=O)[C@@H](C)CC)CS1 (stereo partly specified) (X1-L[dE]IK[dOrn]I[dF]H[dD]N; lactam 4-C),Potency,[1],inactive
same,Potency,[2],inactive
same,Potency,[3],inactive
same,Potency,[4],inactive
same,Potency,[5],inactive
same,"activity change, negative = inhibition",[6],-8.8% [at 27.1 µM]
Cc1nc(NS(=O)(=O)c2ccc(N)cc2)nc(C)c1Br,Potency,[1],inactive
same,Potency,[2],inactive
same,Potency,[3],inactive
same,Potency,[4],inactive
same,Potency,[5],inactive
same,"activity change, negative = inhibition",[6],-21.5%
CC(C)(CO)C(O)C(=O)NCCCC(=O)O (stereo unspecified),Potency,[1],inactive
same,Potency,[2],inactive
same,Potency,[3],inactive
same,Potency,[4],inactive
same,Potency,[5],inactive
CCC=CCC=CCC=CCCCCCCCC(=O)O,Potency,[1],inactive
same,Potency,[2],inactive
same,Potency,[3],inactive
same,Potency,[4],inactive
same,Potency,[5],inactive
same,Potency,[6],inactive
COc1cc2c(cc1OC)[C@@H](Cc1cc(OC)c(OC)c(OC)c1)[N+](C)(CCCOC(=O)CC/C=C/CCC(=O)OCCC[N+]1(C)CCc3cc(OC)c(OC)cc3[C@H]1Cc1cc(OC)c(OC)c(OC)c1)CC2 (stereo partly specified),Potency,[1],inactive
same,Potency,[2],inactive
same,Potency,[3],inactive
same,Potency,[4],inactive
same,Potency,[5],inactive
same,"activity change, negative = inhibition",[6],-24%
CN(CC(=O)N1CCOCC1)Cc1c(Cl)cccc1NC(=O)c1ccccc1,Potency,[1],inactive
same,Potency,[2],inactive
same,Potency,[3],inactive
same,Potency,[4],inactive
same,Potency,[5],inactive
same,"activity change, negative = inhibition",[6],-38.4%
NCCCC[C@H](N)C(=O)O,outcome,[1],inactive [at 0.573 µM]
same,outcome,[2],inactive [at 0.573 µM]
same,outcome,[3],inactive [at 0.573 µM]
same,"activity change, negative = cytotoxicity",[4],2.08% [at 0.573 µM] (inactive)
same,"activity change, negative = cytotoxicity",[5],2.36% [at 0.702 µM] (inactive)
same,outcome,[6],inactive [at 0.702 µM]
NC(N)=NCCC[C@@H](N)C(=O)N[C@@H](CCCN=C(N)N)C(=O)N1CCC[C@H]1C(=O)N1C[C@H](O)C[C@H]1C(=O)NCC(=O)N[C@@H](Cc1cccs1)C(=O)N[C@@H](CO)C(=O)N1Cc2ccccc2C[C@@H]1C(=O)N1[C@H](C(=O)N[C@@H](CCCN=C(N)N)C(=O)O)C[C@@H]2CCCC[C@@H]21,Potency,[1],inactive
same,Potency,[2],inactive
same,Potency,[3],inactive
same,Potency,[4],inactive
same,Potency,[5],inactive
same,Potency,[6],inactive
CC1=C(C(=O)OCCN(Cc2ccccc2)c2ccccc2)C(c2cccc([N+](=O)[O-])c2)C(P2(=O)OCC(C)(C)CO2)=C(C)N1 (stereo unspecified),Potency,[1],inactive
same,Potency,[2],inactive
same,Potency,[3],inactive
same,Potency,[4],inactive
same,Potency,[5],inactive
CC=CC1=C(C(=O)O)N2C(=O)[C@@H](NC(=O)[C@H](N)c3ccc(O)cc3)[C@H]2SC1,Potency,[1],inactive
same,Potency,[2],inactive
same,Potency,[3],inactive
same,Potency,[4],inactive
same,Potency,[5],inactive
same,Potency,[6],inactive
CC(=O)OCC(=O)[C@@]1(O)[C@H](C)C[C@H]2[C@@H]3C[C@H](F)C4=CC(=O)C=C[C@]4(C)[C@H]3[C@@H](O)C[C@@]21C,Potency,[1],inactive
same,Potency,[2],inactive
same,Potency,[3],inactive
same,Potency,[4],inactive
same,Potency,[5],inactive
same,"activity change, negative = inhibition",[6],-11.4%
CC(C)OC(=O)CCC/C=C\C[C@@H]1[C@@H](CC[C@@H](O)CCc2ccccc2)[C@H](O)C[C@@H]1O,"activity change, negative = inhibition",[1],-26.3% [at 11.4 µM] (inactive)
same,"activity change, negative = cytotoxicity",[2],-6.62% [at 11.4 µM] (inactive)
same,outcome,[3],inactive [at 11.4 µM]
same,"activity change, negative = cytotoxicity",[4],3.55% [at 11.4 µM] (inactive)
same,"activity change, negative = cytotoxicity",[5],-2.53% [at 11.3 µM] (inactive)
Cc1cc2nc3c(=O)[nH]c(=O)nc-3n(C[C@H](O)[C@H](O)[C@H](O)COP(=O)(O)OP(=O)(O)OC[C@H]3O[C@@H](n4cnc5c(N)ncnc54)[C@H](O)[C@H]3O)c2cc1C,Potency,[1],inactive
same,Potency,[2],inactive
same,Potency,[3],inactive
same,Potency,[4],inactive
same,Potency,[5],inactive
same,"activity change, negative = inhibition",[6],-9.08% [at 27.1 µM]
CC(C)(C)NCC(O)CSc1nc(-c2ccc(C(N)=O)s2)cs1 (stereo unspecified),Potency,[1],inactive
same,Potency,[2],inactive
same,Potency,[3],inactive
same,Potency,[4],inactive
same,Potency,[5],inactive
same,"activity change, negative = inhibition",[6],-22.9%
CCc1ccc(Nc2c(F)c(F)cc(F)c2F)c(CC(=O)O)c1,Potency,[1],inactive
same,Potency,[2],inactive
same,Potency,[3],inactive
same,Potency,[4],inactive
same,Potency,[5],inactive
CC(C)C[C@H](NC(=O)[C@@H](COC(C)(C)C)NC(=O)[C@H](Cc1ccc(O)cc1)NC(=O)[C@H](CO)NC(=O)[C@H](Cc1c[nH]c2ccccc12)NC(=O)[C@H](Cc1cnc[nH]1)NC(=O)[C@@H]1CCC(=O)N1)C(=O)N[C@@H](CCCN=C(N)N)C(=O)N1CCC[C@H]1C(=O)NNC(N)=O,Potency,[1],inactive
same,Potency,[2],inactive
same,Potency,[3],inactive
same,Potency,[4],inactive
same,Potency,[5],inactive
same,"activity change, negative = inhibition",[6],-11.8% [at 27.1 µM]
O=C1O[C@H]2[C@H](OC(O)[C@@H]2O)[C@@H]1O (stereo partly specified),Potency,[1],inactive
same,Potency,[2],inactive
same,Potency,[3],inactive
same,Potency,[4],inactive
same,Potency,[5],inactive
same,Potency,[6],inactive
CCNC(=O)CCC/C=C\C[C@@H]1[C@@H](/C=C/[C@@H](O)CCc2ccccc2)[C@H](O)C[C@@H]1O,Potency,[1],inactive
same,Potency,[2],inactive
same,Potency,[3],inactive
same,Potency,[4],inactive
same,Potency,[5],inactive
same,"activity change, negative = inhibition",[6],-19.7%
[2H]C([2H])([2H])C(O)(CCO[C@@H](C)[C@H]1CC[C@H]2/C(=C/C=C3\C[C@@H](O)C[C@H](O)C3=C)CCC[C@]12C)C([2H])([2H])[2H],Potency,[1],inactive
same,Potency,[2],inactive
same,Potency,[3],inactive
same,Potency,[4],inactive
same,Potency,[5],inactive
